Results filed as inconclusive are left out. The source made the active and inactive calls. Calls come from the whole dose curve; as a rule, active = well fitted cell-killing curve with a large enough effect; inconclusive = small, poorly fitted or top-dose-only effect, or effect the other way; inactive = flat fitted curve, though single readings scatter.
How the values were obtained:
Test in all cases: Primary qHTS to identify gynecologic anti-cancer compounds using libraries of approved drugs and bioactive compounds (AID 1345084); note: nearly all actives have a fitted effect of over 55% in size
[1] = system: CAOV3; details: Gynecologic cancer cell panel viability, ATPlite luminescence, 48 h; series mostly up to 57.5 µM
Method in brief: (§1)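 Cells, 1,000 per well, plated 16 h, then exposed 48 h at 37 C to compounds. Viability by ATPlite luminescence after 15 min at room temperature.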

[2] = system: CASKI; details: Gynecologic cancer cell panel viability, ATPlite luminescence, 48 h; series mostly up to 57.5 µM
Method in brief: as §1

[3] = system: Es-2; details: Gynecologic cancer cell panel viability, ATPlite luminescence, 48 h; series mostly up to 57.5 µM
Method in brief: as §1

[4] = system: HeLa; details: Gynecologic cancer cell panel viability, ATPlite luminescence, 48 h; series mostly up to 57.5 µM
Method in brief: as §1

[5] = system: Hek293T; details: Gynecologic cancer cell panel viability, ATPlite luminescence, 48 h, control line for the selectivity index; series mostly up to 57.5 µM
Method in brief: as §1

[6] = system: JEG-3; details: Gynecologic cancer cell panel viability, ATPlite luminescence, 48 h; series mostly up to 57.5 µM
Method in brief: as §1

[7] = system: OV90; details: Gynecologic cancer cell panel viability, ATPlite luminescence, 48 h; series mostly up to 57.5 µM
Method in brief: as §1

[8] = system: PA-1; details: Gynecologic cancer cell panel viability, ATPlite luminescence, 48 h; series mostly up to 57.5 µM
Method in brief: as §1

[9] = system: C33A; details: Gynecologic cancer cell panel viability, ATPlite luminescence, 48 h; series mostly up to 57.5 µM
Method in brief: as §1
% is set by controls: 0 for no effect and ±100 for the full control effect; potency is the fitted concentration of half-maximal effect.

COc1ccccc1C(=O)Nc1cccc(NC(=O)c2cccc(C)c2)c1
inactive: Potency [1] | Potency [2] | Potency [3] | Potency [4] | Potency [5] | Potency [6] | Potency [7] | Potency [8]

Cc1ccc(-c2cn3c4c(sc3n2)CCCC4)cc1
active: Potency [1] 10 µM | Potency [2] 17.8 µM | Potency [3] 11.2 µM | Potency [4] 12.6 µM | Potency [5] 12.6 µM

CCNC(=O)c1noc(-c2cc(Cl)c(O)cc2O)c1-c1ccc(OC)cc1
inactive: Potency [7]
active: Potency [9] 1.12 µM | Potency [5] 0.355 µM | Potency [8] 0.562 µM

C#Cc1cccc(Nc2nc3cc(C(=O)O)ccc3c3cncnc23)c1
active: Potency [4] 11.2 µM | Potency [8] 3.55 µM
inactive: Potency [9] | Potency [6]

NC(=O)CCCSc1nc(N)nc(-c2c(Cl)cc3c4c(cccc24)COC3)n1
inactive: Potency [4]
active: Potency [9] 0.891 µM | Potency [7] 0.708 µM | Potency [8] 0.891 µM

Cc1sc2c(c1C)C(c1ccc(Cl)cc1)=N[C@@H](CC(=O)Nc1ccc(OCCOCCOCCOCCNc3cccc4c3C(=O)N(C3CCC(=O)NC3=O)C4=O)cc1)c1nnc(C)n1-2 (stereo partly specified)
inactive: Potency [9] | Potency [5]

CC(C)(C)Sc1c(CC(C)(C)C(=O)O)n(Cc2ccc(Cl)cc2)c2ccc(OCc3ccc4ccccc4n3)cc12
inactive: Potency [9] | Potency [3] | Potency [4] | Potency [5] | Potency [6] | Potency [7] | Potency [8]

Cc1noc(C)c1-c1cc(O)cc(C(O)c2ccccc2)c1 (stereo unspecified)
inactive: Potency [9] | Potency [5] | Potency [6] | Potency [7]

C=C1CC[C@@H]2[C@](C)(CO)[C@H](O)CC[C@@]2(C)[C@@H]1CC(=O)C1=CCOC1=O
inactive: Potency [9] | Potency [5] | Potency [7]

CCc1c[nH]c2ncnc(N3CC[C@](N)(CNC(=O)c4ccc(F)cc4F)C3)c12
active: Potency [5] 1.41 µM
inactive: Potency [1] | Potency [2] | Potency [3] | Potency [4] | Potency [6]

C=CC(=O)Nc1cc(-n2c(=O)ccc3cnc4ccc(-c5ccc(NS(C)(=O)=O)cc5)cc4c32)ccc1C
inactive: Potency [1] | Potency [2] | Potency [3] | Potency [4] | Potency [5] | Potency [6] | Potency [7]

C/C=C(\C)C(=O)O[C@H]1C=C(CO)C(=O)[C@H](OC(C)=O)[C@H]1C(C)C
inactive: Potency [4] | Potency [7]
active: Potency [9] 12.6 µM

CC(C)CCNC(=O)[C@H](CC(C)C)NC(=O)[C@H]1O[C@@H]1C(=O)O
inactive: Potency [1]

COc1cc(N2CCC(N)CC2)ccc1Nc1ncc(Cl)c(-c2c[nH]c3ccccc23)n1
active: Potency [1] 22.4 µM | Potency [2] 28.2 µM | Potency [4] 3.98 µM | Potency [8] 15.8 µM
inactive: Potency [3] | Potency [6]

O=C(Nc1cccc([N+](=O)[O-])c1)c1cccc(S(=O)(=O)N2CCCCCC2)c1
inactive: Potency [1] | Potency [2] | Potency [3] | Potency [4] | Potency [6] | Potency [8]

C/C=C(/C)C(=O)OC1CC(C)(C)CC2C3=CCC4C5(C)CCC(O[C@@H]6O[C@H](C(=O)O)[C@@H](O)[C@H](O)[C@H]6O[C@@H]6O[C@H](CO)[C@H](O)[C@H](O[C@@H]7OC[C@H](O)[C@H](O)[C@H]7O[C@@H]7O[C@H](CO)[C@@H](O)[C@H](O)[C@H]7O)[C@H]6O)C(C)(C)C5CCC4(C)C3(C)C(O)C(O)C12CO (stereo partly specified)
inactive: activity change, negative = cytotoxicity [1] -23.4% [at 6.55 µM] | activity change, negative = cytotoxicity [2] -3.66% [at 6.55 µM] | activity change, negative = cytotoxicity [3] -27.7% [at 6.55 µM] | activity change, negative = cytotoxicity [4] -5.95% [at 6.55 µM] | activity change, negative = cytotoxicity [6] -6.95% [at 6.55 µM]

O=C(c1ccc(Cl)cc1)N1CCN(c2ccnc3cc(Cl)ccc23)CC1
inactive: Potency [1] | Potency [2] | Potency [3] | Potency [4] | Potency [5] | Potency [6] | Potency [7] | Potency [8]

C/C=C(\C)C(=O)OC1C(C)C2(O)C(C=C(CO)CC3(O)C(=O)C(C)=CC32)C2C(C)(C)C12OC(C)=O (stereo unspecified)
inactive: Potency [1] | Potency [2] | Potency [4] | Potency [5] | Potency [6] | Potency [8]
active: Potency [3] 0.224 µM

Cc1cc(F)c(C(=O)Nc2cccc(-c3nncn3C(C)C)n2)cc1-n1cnc(C2CC2)c1
inactive: Potency [1] | Potency [2] | Potency [3] | Potency [5] | Potency [6] | Potency [7] | Potency [8]

N#CSc1cc(SC#N)c(N)nc1N
inactive: activity change, negative = cytotoxicity [1] -3.29% [at 11.6 µM] | activity change, negative = cytotoxicity [2] 10.8% [at 11.6 µM] | activity change, negative = cytotoxicity [4] -2.58% [at 11.6 µM] | activity change, negative = cytotoxicity [6] 10.3% [at 11.6 µM] | activity change, negative = cytotoxicity [7] 2.64% [at 11.6 µM]

Cc1ccc(NC(=O)c2ccc(CN3CCNCC3)cc2)cc1Nc1nccc(-c2cccnc2)n1
active: Potency [1] 22.4 µM | Potency [2] 17.8 µM | Potency [3] 15.8 µM | Potency [5] 11.2 µM | Potency [6] 17.8 µM | Potency [7] 14.1 µM | Potency [8] 12.6 µM

CC(C)c1cc2c(N3CCN(C4=NCC(C)(C)S4)CC3)ncnc2s1
inactive: Potency [1] | Potency [2] | Potency [3] | Potency [4] | Potency [6]

N#Cc1ccc(COc2ccc(-c3cccc4nc(NC(=O)C5CC5)nn34)cc2)cn1
inactive: Potency [2] | Potency [3] | Potency [4] | Potency [5] | Potency [6] | Potency [7] | Potency [8]
active: Potency [1] 22.4 µM

C/C=C(\C)C(=O)O[C@@H]1[C@@H](C)[C@]2(O)[C@@H]3C=C(C)C(=O)[C@H]3CC(CO)=C[C@H]2C2C(C)(C)[C@@]21OC(=O)C(C)CC (stereo partly specified)
inactive: Potency [1] | Potency [2] | Potency [4] | Potency [5] | Potency [8]
active: Potency [3] 0.355 µM

COc1ccccc1N1CCN(CC(C(=O)NC(C)(C)C)c2ccccc2)CC1 (stereo unspecified)
inactive: Potency [1] | Potency [2] | Potency [3] | Potency [4] | Potency [5] | Potency [6] | Potency [7] | Potency [8]

OC1C=C2C3CN(Cc4cc5c(cc43)OCO5)C2CC1O (stereo unspecified)
inactive: Potency [1] | Potency [2] | Potency [6]
active: Potency [3] 25.1 µM | Potency [5] 8.91 µM | Potency [8] 14.1 µM

COc1cc(/C=C2\CCCN([C@@H](C)c3ccc(F)cc3)C2=O)ccc1-n1cnc(C)c1
inactive: Potency [1] | Potency [2] | Potency [4] | Potency [6] | Potency [7]

C/C=C(\C)C(=O)OC1C(C)C2(O)C(C=C(CO)CC3(O)C(=O)C(C)=CC32)C2C(C)(C)C12OC(=O)C(C)C (stereo unspecified)
inactive: Potency [1] | Potency [2] | Potency [3] | Potency [4] | Potency [5] | Potency [7] | Potency [8]

Cc1nc(C#Cc2ccnc(Cl)c2)c(C)n1-c1ccc(F)cc1
inactive: Potency [1] | Potency [2] | Potency [3] | Potency [4] | Potency [6] | Potency [7] | Potency [8]

COc1cc2c(cc1NS(=O)(=O)c1ccc(Br)cc1C)n(C)c(=O)n2C
active: Potency [1] 3.55 µM
inactive: Potency [2] | Potency [4] | Potency [6] | Potency [8]

CC(C)S(=O)(=O)NC[C@@H]1CC(c2ccc(N3CCCC3)c(F)c2)=NO1
inactive: Potency [1] | Potency [2] | Potency [3] | Potency [4] | Potency [6] | Potency [8]

CCN(CCNC(=O)Nc1ccccc1Br)c1cccc(C)c1
inactive: Potency [1] | Potency [2] | Potency [3] | Potency [4] | Potency [5] | Potency [7] | Potency [8]

CC(C)(C)c1ccc(NC(=O)N2CCN(c3ncccc3Cl)CC2)cc1
inactive: Potency [1] | Potency [2] | Potency [3] | Potency [4] | Potency [6]

CC12CCC(OC3OC(CO)C(O)C(O)C3OC3OC(CO)C(O)C(O)C3O)CC1CCC1C2CCC2(C)/C(=C3/COC(=O)C3)CCC12O (stereo unspecified)
inactive: Potency [1] | Potency [2] | Potency [3] | Potency [4] | Potency [5] | Potency [6] | Potency [8]

O=C(COc1ccc(C(=O)c2ccccc2)cc1)NC1CCN(Cc2ccccc2)CC1
inactive: Potency [1] | Potency [2] | Potency [3] | Potency [4] | Potency [6] | Potency [8]

Cc1cc(-c2cnc(N)c3c(-c4ccc5scnc5c4)csc23)n(C)n1
inactive: Potency [1] | Potency [2] | Potency [3] | Potency [4] | Potency [5] | Potency [6] | Potency [8]

CC(=O)NC(C)c1cnc(-c2cnc(Oc3ccc(OC(C)C)cc3)s2)s1 (stereo unspecified)
inactive: Potency [1] | Potency [2] | Potency [4] | Potency [5] | Potency [6] | Potency [7] | Potency [8]

Cc1ccc(S(=O)(=O)NCc2ccc(C(=O)NCCN(Cc3ccccc3)C(C)C)cc2)cc1
inactive: Potency [1] | Potency [2] | Potency [4] | Potency [5] | Potency [6] | Potency [8]

CCC(C)C(=O)OC1C(C)C2(O)C(C=C(CO)CC3(O)C(=O)C(C)=CC32)C2C(C)(C)C12OC(=O)C(C)C (stereo unspecified)
inactive: Potency [1] | Potency [2] | Potency [4] | Potency [5] | Potency [6] | Potency [7] | Potency [8]

CCCCc1c(-c2ccc(OC)cc2)[nH]c2nccnc12
inactive: Potency [1] | Potency [2] | Potency [3] | Potency [4] | Potency [5] | Potency [6] | Potency [7] | Potency [8]

COc1cc([C@H]2O[C@H](c3cc(OC)c4c(c3)OCO4)[C@H](C)[C@H]2C)cc(OC)c1OC
active: Potency [7] 8.91 µM
inactive: Potency [1] | Potency [2] | Potency [4] | Potency [6]

Cc1c[nH]c2ncnc(N3CCC(CN)(C(=O)Nc4cccc(OC(=O)N(C)C)c4)CC3)c12
active: Potency [7] 11.2 µM
inactive: Potency [1] | Potency [2] | Potency [3] | Potency [4] | Potency [6] | Potency [8]

CC(C)CCNC(=O)c1ccc2c(c1)nc(Nc1n[nH]c3ccc(-c4ccccc4OC(F)(F)F)cc13)n2C1CCC(O)CC1 (stereo unspecified)
inactive: Potency [1] | Potency [2] | Potency [3] | Potency [4] | Potency [5] | Potency [6] | Potency [7] | Potency [8]

Cc1ccc(OC[C@H](O)[C@H](C)NC(C)C)c2c1CCC2
inactive: Potency [1] | Potency [2] | Potency [3] | Potency [4] | Potency [5] | Potency [6] | Potency [7] | Potency [8]

COc1ccc(CN2CCN(C(=O)CCNC(=O)c3ccc(C(C)(C)C)cc3)CC2)cc1
inactive: Potency [1] | Potency [2] | Potency [3] | Potency [4] | Potency [6] | Potency [7]

Source: PubChem BioAssay (NCATS)
